# Hits are enriched below; roughly 1% of the tested compounds scored in any of these assays.
# TcdB inh – blocks C. difficile toxin B glycohydrolase activity | P18177 | TcdB glycohydrolase enzymatic assay, plate reader | inhibition, % at 9.99 µM | 350,000 compounds, 0.24% hits | AID 652162; in the data active = inhibition above about 10%
# SSB-PriA inh – blocks PriA binding to SSB C-terminal tail; AlphaScreen SSBct-PriA binding, biotinylated peptide; inhibition, % at 33 µM; 430,000 compounds, 0.6% hits; AID 1272365; in the data active = inhibition mostly above about 37%, no sharp cut-off; inactive = mostly below about 20%;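 also: plate controls were negative control peptide for no effect and reference peptide for full effect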
# BioA inh-1 – blocks M. tuberculosis BioA enzyme activity. inhibition, % at 9.99 µM. AID 602481. 360,000 compounds, 0.096% hits. purified M. tuberculosis BioA enzyme, plate reader; in the data active = inhibition above about 40%
# PrP UTR inh – suppresses PrP 5' UTR mRNA reporter expression; cell-based PrP 5' UTR mRNA reporter, plate reader; inhibition, % (concentration not given with the values); 340,000 compounds, 0.35% hits; AID 488862; in the data active = inhibition above about 52%; also: 0 = median of the neutral control wells
# FadD28 FP inh – blocks FadD28 binding to the bisubstrate probe. fluorescence polarization. 360,000 compounds, 0.22% hits. inhibition, % at 12.5 µM; in the data active = inhibition above about 8.5%, passing the limit was not always enough
# Mtb hypoxia rep – reduces hypoxia-regulated biosensor signal in M. tuberculosis; M. tuberculosis hypoxia-regulated fluorescent reporter, fluorescence; 300,000 compounds, 0.1% hits; fluorescence inhibition, % (test concentration not listed); in the data active = fluorescence inhibition mostly above about 23%, no sharp cut-off; inactive = mostly below about 17%
# BioA inh-2 – inhibitors of Mycobacterium tuberculosis BioA enzyme; AID 651679; purified BioA enzyme, plate reader, dose response; shares compounds with BioA inh-1; 310 tested, under 10 active; max activity, %;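 also: top concentration of the dilution series was 10 µM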
# HepG2 tox 2 – HepG2 viability loss; max activity, %; 310 tested, under 10 active; shares compounds with BioA inh-1; HepG2 cytotoxicity, plate reader
# 3T3 cytotox 5 – NIH3T3 viability loss. shares compounds with BioA inh-1. NIH3T3 cytotoxicity, plate reader. activity change, negative = cytotoxicity, % at 26 µM. 310 tested, under 10 active. AID 651900
# Starred values were filed as active, the others as inactive; ? = inconclusive; · = no result given. Unless noted, no rule for the calls is given here.
SMILES,TcdB inh,SSB-PriA inh,BioA inh-1,PrP UTR inh,FadD28 FP inh,Mtb hypoxia rep,BioA inh-2,HepG2 tox 2,3T3 cytotox 5
CC(=O)c1ccc(C(=O)N2CCCC(Nc3ccc(C(C)C)cc3)C2)s1 (stereo unspecified),0,4,67*,-13,-1,1,-7,-17,7
COc1cc(/C=C/CN2CCC(C(=O)NC(c3ccc(F)cc3)c3ccc4ccccc4n3)CC2)ccc1OC(C)=O (stereo unspecified),2,·,0,·,-6,·,·,·,·
COc1ccc(CN(C)C(=O)c2ccc(NS(=O)(=O)c3ccc4[nH]c(=O)[nH]c4c3)cc2)c(OC)c1,-1,1,1,-18,-6,6,·,·,·
Cc1ccc(Nc2nnc(SCc3cc(=O)n4ccsc4n3)s2)c(C)c1,·,-4,1,-2,-1,5,·,·,·
Cc1nc2ccccc2n1CCC(=O)O,·,-14,0,-16,-2,16,·,·,·
CCc1ccc(NC(=O)CSc2nc3ccccc3c(=O)n2CCCC(=O)N2CCCC2)cc1,·,-2,-1,-10,-3,0,·,·,·
COc1ccc(S(=O)(=O)NCCCN2CCOCC2)c2ccccc12,·,6,-1,-10,-2,15,·,·,·
CC(=O)c1ccc(N2CCN(c3ncccn3)CC2)c([N+](=O)[O-])c1,2,6,67*,-14,-3,6,-2,-9,-1
O=C(NC[C@H](O)c1cccc2ccccc12)C(=O)Nc1ccc2c(c1)OCO2,·,0,·,·,·,·,·,·,·
C[C@]12CCC3C(CCC4=CC(=O)CC[C@@]43C)C1CCC2C(=O)CO (stereo partly specified),·,·,·,·,·,-7,·,·,·
COc1ccc(C(=O)C2CCCN(C(=O)c3ccc(C(C)=O)s3)C2)c(C)c1 (stereo unspecified),0,-1,64*,14,2,-5,-10,-7,-8
Cc1nc(-c2cccnc2)sc1C(=O)Nc1cccc(C(F)(F)F)c1,·,-22,50*,-9,-6,2,-9,?,-2
CC(=O)Nc1ccc2c(c1)C(=O)N(C)[C@@H]1CC[C@H](CC(=O)NCC3CCCCC3)O[C@@H]1CO2,·,·,-2,·,·,·,·,·,·
COC(=O)c1c(C(=O)OC)c(-c2cccc(F)c2)n2c1CS(=O)C2 (stereo unspecified),-1,-12,98*,-31,-2,8,-6,-11,8
O=C(Nc1ccc2nccnc2c1)c1cnccn1,·,-5,48*,-36,-3,·,-9,12,-2

# Screens from PubChem BioAssay.
